Sfp inh – qHTS Assay for Inhibitors of Bacillus subtilis Sfp phosphopantetheinyl transferase (PPTase) | 4'-phosphopantetheinyl transferase ffp (Bacillus subtilis), Q9F4F7 | Biochemical Sfp PPTase activity, qHTS | Potency, µM, inactives show largest response in the series, negative = inhibition, hits mostly inhibitors | actives 3.5% (n = 310,000) | AID 1490, 2009;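 note: the enzyme is Sfp with the accession as filed and its product quenches rhodamine fluorescence; 0% = enzyme reaction without inhibitor and -100% = no enzyme wells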
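With Hepes-Na pH 7.6 buffer containing 10 mM MgCl2, Sfp (15 nM) modified BHQ-2-YbbR (12.5 uM) using rhodamine-CoA (5 uM). Two reads 30 minutes apart at 525/598 nm yielded each well's rate.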
12-LOX inh – Primary qHTS assay for inhibitors of human arachidonate 12S-lipoxygenase (ALOX12): Round 2 | actives 1.1% (n = 580,000) | Potency, µM (highest dose often 108 µM), without a hit: at the highest dose activity change, negative = inhibition, actives largely listed as inhibitors | purified 12hLO, xylenol orange hydroperoxide absorbance; note: % is set by controls: 0 for no effect and ±100 for the full control effect
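Hydroperoxide product was detected by ferrous iron/xylenol orange as the 573 to 405 nm absorbance ratio. Arachidonic acid at 40 uM (final) was turned over for 30 min at room temperature by 150 nM human 12hLO, pH 7.0 Hepes buffer, after 15 min compound preincubation.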
VDR inhibitor – Inhibitors of the vitamin D receptor (VDR): qHTS; Vitamin D3 receptor (Homo sapiens), P11473; VDR-SRC2-3 peptide fluorescence polarization, 2 h; Potency, µM, without a hit: max response, negative = inhibition, usual class: inhibitors; actives 0.93% (n = 400,000); note: % is set by controls: 0 for no effect and ±100 for the full control effect
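Two reagent solutions held at 4 deg C in the dark were dispensed, compounds pinned at 23 nl, and the mixture incubated 2 h at room temperature. Read-out: fluorescence polarization of VDR–SRC2-3 peptide binding.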
G9a inh – qHTS Assay for Inhibitors of Histone Lysine Methyltransferase G9a | actives 8.8% (n = 350,000) | G9a H3K9 monomethylation, AlphaScreen, 2 h | AID 504332, 2011 | Potency, µM (highest dose often 102 µM), for inactives: at the top dose activity, negative = inhibition, most hits filed as inhibitors | Histone-lysine N-methyltransferase EHMT2 (Homo sapiens), Q96KQ7; note: % is set by controls: 0 for no effect and ±100 for the full control effect; nearly all actives have a fitted effect of over 75% in size
Target sequence (Q96KQ7 913-1193 limits assumed): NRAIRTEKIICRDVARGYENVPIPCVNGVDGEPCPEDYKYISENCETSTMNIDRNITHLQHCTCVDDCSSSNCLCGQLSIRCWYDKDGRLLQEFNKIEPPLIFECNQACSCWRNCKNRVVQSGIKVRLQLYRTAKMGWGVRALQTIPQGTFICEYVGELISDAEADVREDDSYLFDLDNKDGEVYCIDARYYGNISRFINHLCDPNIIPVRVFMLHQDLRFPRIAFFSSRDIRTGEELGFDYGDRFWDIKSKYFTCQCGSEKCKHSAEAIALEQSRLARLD
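Using a bead-based AlphaScreen, monomethylated H3K9 product from 2 h room-temperature reactions (G9a 20 nM, peptide 500 nM, SAM 20 uM) was detected with 0.5 ug/mL rabbit anti-H3K9me1 antibody.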
Glioma ERSR ind – qHTS for Inducers of the Endoplasmic Reticulum Stress Response (ERSR) in Human Glioma: qHTS; U87-MG GRP78 promoter luciferase reporter, 16 h; Potency, µM, without a hit: at the top dose activation, hits mostly activators; actives 0.02% (n = 420,000); AID 602332, 2012; note: series mostly up to about 76 µM; % of control where 0% means no effect; nearly all actives have a fitted effect of over 35% in size
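Stably transfected U87-MG glioma cells carrying a GRP78-based luciferase sensor; 16 h compound incubation. Luminescence end-point read 10 min after Bright-Glo addition at room temperature.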
* = called active by the depositor; ! = not confirmed by another sample; [ ] = remark or other dose. This is one part of a sample in which hits are shown more often than they occur. Calls come from the whole dose curve; as a rule, active = well fitted curve in the direction sought with a large enough effect; inconclusive = small, poorly fitted or top-dose-only effect, or another doubt; inactive = no such curve, though single readings can be large; an effect the other way counts as inactive or inconclusive. Potency is the fitted concentration of half-maximal effect.

For CCOc1cc(/C=C/c2cc(C(=O)O)c3ccccc3n2)ccc1O the results were Sfp inh -3%, 12-LOX inh inconclusive, VDR inhibitor 2%, G9a inh -4%[59 µM] and Glioma ERSR ind 2%.
Screening S=c1[nH]c(-c2cccc(Cl)c2)cs1 returned 12-LOX inh 8.9µM*.
For O=C(NCCc1ccccc1)Nc1ccc(Cl)cc1F the results were 12-LOX inh 0%.
COc1ccc(-n2c(SCc3ccc(C#N)cc3)nnc2-c2ccccn2)cc1 was read as Sfp inh 7%, 12-LOX inh -14%, VDR inhibitor 4%, G9a inh 40µM* and Glioma ERSR ind -2%.
Screening NS(=O)(=O)c1cccc(NC(=O)CCSc2ccc(Cl)cc2)c1 returned Sfp inh 6%, 12-LOX inh inconclusive, VDR inhibitor inconclusive, G9a inh 1.4µM* and Glioma ERSR ind -2%.
`COC(=O)c1ccc(OCC(=O)c2ccccc2OC)cc1` gave Sfp inh 6%, 12-LOX inh 20µM*, VDR inhibitor 11%, G9a inh 19%[12.7 µM] and Glioma ERSR ind 1%.
For C=C(C)COc1ccc2c(C)c(CCC(=O)N3CCC(C(N)=O)CC3)c(=O)oc2c1 the results were 12-LOX inh -1%.
`CC1CCC(C(C)C)C(OCC(O)C[N+]2(C)CCCCC2)C1` (configuration not stated) gave Sfp inh -4%, 12-LOX inh 0%, VDR inhibitor -8%, G9a inh 50µM* and Glioma ERSR ind -2%.
CN(Cc1ccccc1)c1nc(-c2cccnc2)nc2ccccc12 was read as 12-LOX inh 2%.
For S=c1[nH]c(-c2ccc(Cl)cc2Cl)cs1 the results were 12-LOX inh 13µM*.
For CCc1cccc(C)c1Nc1c(-c2ccc(N(C)C)cc2)nc2cnccn12 the results were 12-LOX inh -2%, VDR inhibitor -7%, G9a inh 18µM* and Glioma ERSR ind 2%.
COc1ccc(C(C)=O)cc1CS(=O)(=O)CC(=O)O was read as Sfp inh 6%, 12-LOX inh -4%, VDR inhibitor -3%, G9a inh 45µM* and Glioma ERSR ind 0%.
O=C(c1cccc(Cl)c1)N1CCC2(C1)NC(=O)N(Cc1ccc(Cl)cc1)C2=O (configuration not stated) was read as 12-LOX inh 40µM*.
`O=C(O)c1cc(=O)c2ccccc2[nH]1` gave Sfp inh -24%, 12-LOX inh 13µM*!, VDR inhibitor 5%, G9a inh 10µM*! and Glioma ERSR ind -4%.
For C(=N\Nc1nc2ccccc2[nH]1)/c1cccc2nccnc12 the results were Sfp inh 10%, 12-LOX inh 175%, VDR inhibitor 4%, G9a inh -5% and Glioma ERSR ind 0%.
For COc1ccc2cc(C(=O)N3CCN(S(=O)(=O)c4cc(C)ccc4C)CC3)c(C)nc2c1 the results were 12-LOX inh 3%.
COCCCN1C(=O)C(=O)/C(=C(/O)c2ccc(S(=O)(=O)N3CCCCC3)cc2)C1c1ccc(O)c(OC)c1 (configuration not stated) was read as Sfp inh -2%, 12-LOX inh inconclusive, VDR inhibitor -2%, G9a inh inconclusive and Glioma ERSR ind 0%.
Cc1ccc2c(c1)c(C)c(C)n2CC(O)Cn1nnc2ccccc21 (configuration not stated) was read as Sfp inh 0%, 12-LOX inh -12%, VDR inhibitor 35%, G9a inh inconclusive and Glioma ERSR ind -8%.
For CC/C(=C/c1sc2ccc(C)cc2[n+]1CCCS(=O)(=O)[O-])SC the results were Sfp inh 50µM*, 12-LOX inh -3%, VDR inhibitor -11%, G9a inh 45µM* and Glioma ERSR ind -3%.
FC(F)(F)c1cccc(/C=N/Nc2ccc(Cl)cc2)c1 was read as 12-LOX inh 7.1µM*.
CCc1ccc(NC(=O)C(C)n2nnc3sc(-c4ccccc4)cc3c2=O)cc1 (configuration not stated) was read as 12-LOX inh inconclusive, VDR inhibitor -24% and G9a inh 3.5µM*.
`O=S(=O)(c1cccc(-c2csc(-c3ccccc3)n2)c1)N1CCOCC1` gave Sfp inh -14%, 12-LOX inh -13%, VDR inhibitor 6%, G9a inh -14% and Glioma ERSR ind 3%.
CCN(CC)S(=O)(=O)c1cccc(C(=O)N/N=C/c2ccccc2OCC(=O)O)c1 was read as Sfp inh inconclusive, 12-LOX inh inconclusive, VDR inhibitor 0%, G9a inh 22µM* and Glioma ERSR ind -5%.
Screening O=C(c1cnccn1)N1CCCC(c2ccccc2)(c2ccccc2)C1 returned 12-LOX inh 23%.
CCOc1cc(C(=O)OCC(=O)Nc2ncc(Cl)c(C)c2Cl)ccc1OCC(=O)N1CCOCC1 was read as Sfp inh 5%, 12-LOX inh -2%, VDR inhibitor 11%, G9a inh 45µM* and Glioma ERSR ind -3%.
Screening CN1C(=O)C(O)(CC(=O)/C=C/c2ccco2)c2cc(Br)ccc21 (configuration not stated) returned Sfp inh 45µM*, 12-LOX inh -24%, VDR inhibitor 0%, G9a inh 35µM* and Glioma ERSR ind 7%.
`CC(Oc1ccccc1Cl)C(=O)Nc1ccc(S(=O)(=O)N2CCCC2)cc1` (configuration not stated) gave 12-LOX inh -40%, VDR inhibitor -6%, G9a inh inconclusive and Glioma ERSR ind 0%.
Screening Cc1ccc2nc(SCC(=O)N(CC(C)C)c3c(N)n(CC(C)C)c(=O)[nH]c3=O)[nH]c2c1 returned Sfp inh -2%, 12-LOX inh inconclusive, VDR inhibitor -5%, G9a inh inconclusive and Glioma ERSR ind 0%.
For COc1ccc(/C=C/C(=O)NC(=S)Nc2ccc(S(=O)(=O)Nc3nccnc3OC)cc2)cc1 the results were Sfp inh inconclusive, 12-LOX inh inconclusive, VDR inhibitor -2%, G9a inh inconclusive and Glioma ERSR ind 3%.
`S=C(NCCCCNC(=S)NCc1ccccc1)NCc1ccccc1` gave Sfp inh -12%, 12-LOX inh inconclusive, VDR inhibitor 4%, G9a inh 45µM* and Glioma ERSR ind -2%.
Screening CSc1cccc(NC(=O)c2cccc(Cl)c2Cl)c1 returned 12-LOX inh -7%.
`CC(=O)c1cccc(NC(=O)CSc2ccc(-c3sc(C)nc3C)nn2)c1` gave Sfp inh 21%, 12-LOX inh 0%, VDR inhibitor 0%, G9a inh inconclusive and Glioma ERSR ind -3%.
